We go through twelve compounds from PubChem BioAssay AID2283371 (EPA ToxCast).

Each structure is given as a SMILES string. Records with an inconclusive call do not appear. Active and inactive are the calls of the source. Rule for the calls: active = hit-call score of the fitted dose curve at least 0.9, where 1 is the maximum; inconclusive = response in the unintended direction; inactive = score below 0.9.

Chain of rat Adenosine Transporter (Adot), Slc29a1 (gene 63997) (O54698 whole entry, looked up): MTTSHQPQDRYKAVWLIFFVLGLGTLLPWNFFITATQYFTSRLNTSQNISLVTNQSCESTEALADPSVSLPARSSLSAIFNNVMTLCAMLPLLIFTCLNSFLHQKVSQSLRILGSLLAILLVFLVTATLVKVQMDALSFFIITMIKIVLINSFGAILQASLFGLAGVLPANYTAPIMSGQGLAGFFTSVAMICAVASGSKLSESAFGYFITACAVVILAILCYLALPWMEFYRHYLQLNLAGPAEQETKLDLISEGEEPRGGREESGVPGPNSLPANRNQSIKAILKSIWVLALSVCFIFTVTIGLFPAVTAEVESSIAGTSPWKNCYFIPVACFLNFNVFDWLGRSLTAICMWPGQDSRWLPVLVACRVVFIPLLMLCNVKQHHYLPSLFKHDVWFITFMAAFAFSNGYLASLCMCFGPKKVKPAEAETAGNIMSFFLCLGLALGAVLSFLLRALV

This experiment deals with rat Adenosine Transporter (Adot), Slc29a1 (gene 63997) (UniProt O54698). As to the kind of experiment: NVS_TR_rAdoT: NovaScreen (NVS) Transporter Assay for rat Adenosine Transporter (Adot). Here is the method:
NVS_TR_rAdoT is a biochemical, single-readout assay that uses extracted gene-proteins from Rat forebrain membranes in a tissue-based cell-free assay. Measurements were taken 1 hour after chemical dosing in a 48-well plate.NVS_TR_rAdoT is one of one assay component(s) measured or calculated from the NVS_TR_rAdoT assay. It is designed to make measurements of radioligand binding, a form of binding reporter, as detected with scintillation counting signals by Filter-based radiodetection technology.Data from the assay component NVS_TR_rAdoT was analyzed into 1 assay endpoint. This assay endpoint, NVS_TR_rAdoT, was analyzed in the positive analysis fitting direction relative to DMSO as the negative control and baseline of activity. Using a type of binding reporter, loss-of-signal activity can be used to understand changes in the binding as they relate to the gene Slc29a1. Furthermore, this assay endpoint can be referred to as a primary readout, because the performed assay has only produced 1 assay endpoint. To generalize the intended target to other relatable targets, this assay endpoint is annotated to the transporter intended target family, where the subfamily is nucleoside transporter.
Binding assays used specific radioligands (tritiated, iodinated) with non-radioactive competitive displacement ligands in agonist or antagonist protocols (as indicated) and various reference compounds and inhibitors to titrate specific binding to receptors and transporters. Most enzyme assays (CYPs, kinases, phosphatases, proteases, HDACs) used recombinant protein and specific substrates (fluorescence mostly, some colorimetric and radioactive) and inhibitors, followed by a biochemical separation of substrate and product. All assays for the biochemical HTS were initially run in duplicate at a single concentration (10 uM for CYP450 assays and 25 uM for all others). Assay-chemical combinations meeting a pre-defined threshold (e.g., 30% inhibition and other criteria defined below) were then run in singleton concentration-response format with maximum concentration of 20 uM for CYPs and 50 uM for all others. Each assay was run with positive and negative controls, and concurrent controls on every plate. The follow-up (secondary) screen tested active chemical-pairs in concentration series, as well as a few additional assays not tested in the primary screen, some selected negative inactives, and several cases re-run in the concentration series for confirmatory purposes.
With `CCCCC(CC)COC(=O)c1ccc(C(=O)OCC(CC)CCCC)c(C(=O)OCC(CC)CCCC)c1` (configuration not stated), the result was inactive. Same read-out and setting: with `Cn1c(=O)c2c(ncn2C)n(C)c1=O` the entry was “inactive”; with `S=C(S)NCCNC(=S)S.[Mn+2].[S-]C([S-])=NCCN=C([S-])[S-].[Zn+2]`, “inactive”. As for `CC[C@H]1OC(=O)[C@H](C)[C@@H](O[C@H]2C[C@@](C)(OC)[C@@H](O)[C@H](C)O2)[C@H](C)[C@@H](O[C@@H]2O[C@H](C)C[C@H](N(C)C)[C@H]2O)[C@](C)(O)C[C@@H](C)C(=O)[C@H](C)[C@@H](O)[C@]1(C)O`, the AC50 was 6.47 µM (active). Turning to `CCOP(=S)(Oc1ccc([N+](=O)[O-])cc1)c1ccccc1` (configuration not stated), the compound was classed as inactive. Still for that read-out and setting: the value for `COc1cc2c(c(OC)c1OC)-c1ccc(OC)c(=O)cc1[C@@H](NC(C)=O)CC2` was “inactive”; that for `O=C(O)C(F)(F)C(F)(F)C(F)(F)C(F)(F)C(F)(F)C(F)(F)C(F)(F)F` was “inactive”. Still for that read-out and setting: the value for `S=C1NCCN1` was “inactive”.

In the case of `COc1ccc2cc(S(=O)(=O)N[C@H](CC(=O)N[C@H](Cc3ccc(CN4[C@H](C)CCC[C@@H]4C)cc3)C(=O)N(C)C(C)C)c3ccc4c(c3)OCO4)ccc2c1`, the AC50 was 7.85 µM (active). As to `Oc1ccc(Cl)cc1Cl`, the call was inactive. As for `Cc1oc(-c2ccccc2)nc1CCOc1cccc2c1ccn2CCC(=O)O`, the compound was called inactive. Still for that read-out and setting: the value for `O=S(=O)(O)C(F)(F)C(F)(F)C(F)(F)C(F)(F)C(F)(F)C(F)(F)C(F)(F)C(F)(F)F` was “inactive”.
